Compound activity deposited in PubChem BioAssay by Broad Institute.
c-Myc SMM – binders of human c-Myc, primary screen, biochemical, small molecule microarray, anti-His fluorescence; His-c-Myc binding; 1.5% of 17,000 active; AID 624141, 2012; Myc proto-oncogene protein (Homo sapiens), P01106; calls only;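 active = spot fluorescence over background with P-value below 7% in all four replicate spots, showing protein binding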
p53 mut binder – binders of human mutant p53, primary screen, biochemical, small molecule microarray, anti-GST fluorescence. mutant tumor protein p53 (GST-tagged), Homo sapiens. small molecule microarray binding. calls only. 0.4% of 17,000 active. AID 624136, 2012;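 active = compounds whose four printed spots each glow above background more than chance allows, each with a p-value under 7%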
NFkB SMM – binders of NF-kB p50 subunit, primary screen, biochemical, small molecule microarray, anti-His fluorescence; anti-His fluorescence binding; calls only; 1.3% of 17,000 active; AID 624139, 2012;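 active = spot fluorescence over background significantly raised, with a chance value under 7% in all four replicate spots of the compound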;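 also: probe protein is his-tagged human p50 processed subunit at 1 µg/ml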
STAT3 SMM – STAT3 binders, primary screen, biochemical, small molecule microarray, single point, set 2; Signal transducer and activator of transcription 3 (Homo sapiens), P40763; His-STAT3 binding, anti-His fluorescence; calls only; 0.2% of 17,000 active; AID 624138, 2012;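 active = compounds whose four printed spots each show fluorescence over background unusually high for their array block, chance value under 7%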
Target sequence (P40763 whole entry, looked up): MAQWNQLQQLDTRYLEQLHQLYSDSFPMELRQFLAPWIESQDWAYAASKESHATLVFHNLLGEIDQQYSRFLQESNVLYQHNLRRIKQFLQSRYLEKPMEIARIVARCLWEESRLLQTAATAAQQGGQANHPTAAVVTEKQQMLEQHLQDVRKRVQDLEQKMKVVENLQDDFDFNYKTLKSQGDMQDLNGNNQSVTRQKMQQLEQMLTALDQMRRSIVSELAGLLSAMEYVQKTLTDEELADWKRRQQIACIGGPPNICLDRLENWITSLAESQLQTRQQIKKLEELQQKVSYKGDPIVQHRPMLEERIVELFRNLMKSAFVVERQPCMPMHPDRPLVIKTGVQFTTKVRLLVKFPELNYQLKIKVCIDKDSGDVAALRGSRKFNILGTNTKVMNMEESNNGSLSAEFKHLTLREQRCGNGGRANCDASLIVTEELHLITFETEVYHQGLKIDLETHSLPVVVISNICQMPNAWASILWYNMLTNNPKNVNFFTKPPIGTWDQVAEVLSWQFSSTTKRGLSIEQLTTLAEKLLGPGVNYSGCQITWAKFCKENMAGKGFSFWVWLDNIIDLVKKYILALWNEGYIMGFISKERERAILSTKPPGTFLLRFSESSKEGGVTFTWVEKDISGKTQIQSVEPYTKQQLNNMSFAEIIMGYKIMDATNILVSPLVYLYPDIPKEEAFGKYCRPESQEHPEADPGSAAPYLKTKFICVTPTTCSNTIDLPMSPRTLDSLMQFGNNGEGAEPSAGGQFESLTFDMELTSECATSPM
p53 PUMA act – mutant p53 pathway re-activators, primary screen, cell-based, SW480, luciferase, single point, HTS; SW480 PUMA-promoter luciferase, p53 mutant reactivation; activation, % at 9.98 µM; 1.5% of 28,000 active; in the data active = activation above about 52%
A number is an active result; . = inactive; ? = inconclusive; / = no result shown; + = active, no number. In the library only some 2.8% were active in any assay of this set; here they are far more common.

SMILES	c-Myc SMM	p53 mut binder	NFkB SMM	STAT3 SMM	p53 PUMA act
C[C@@H]1CCCCO[C@@H](CN(C)C(=O)Nc2cccc3ccccc23)[C@H](C)CN([C@H](C)CO)C(=O)c2cc(NC(=O)Nc3ccc(F)cc3)ccc2O1	+	.	+	.	/
COc1cccc(NC(=O)c2c(NC(=O)c3cccnc3)sc3c2CCC3)c1	.	.	.	.	.
COc1ccc(Cl)cc1NC(=S)NCCCN1CCCC1=O	+	.	.	.	.
C=CCSc1nccc(-c2sc3ccc(Cl)cc3c2C)n1	/	/	/	/	.
N#Cc1c(C(F)(F)F)cc(-c2ccc(Br)cc2)nc1SCCC(=O)O	+	.	+	.	.
O=C(Nc1ccc(Cl)cc1)Nc1ccccc1C(=O)NCc1ccco1	/	/	/	/	80.1
COc1cc(C)c2c(=O)cc(-c3ccccc3)oc2c1	.	.	.	.	85.5
COc1cccc(OCc2nc(-c3ccccc3)no2)c1	.	.	.	.	112
CC1=CCC(C(=O)O)C(C(=O)Nc2ccc(OC(F)(F)F)cc2)C1 (stereo not given)	/	/	/	/	.
Cc1ccc(OCC(=O)Nc2ccc(C)cc2[N+](=O)[O-])c(C)c1	.	.	.	.	89
CCOc1ccc(NC(=O)N(Cc2cn(C)c3ccccc23)C2CCCCC2)cc1	/	/	/	/	.
COc1ccc(-c2cc(=O)c3c(O)cc(O)cc3o2)cc1	.	.	.	.	94.7
COc1ccc(NC(=O)COc2ccc(Cl)c(C)c2)c([N+](=O)[O-])c1	/	/	/	/	74.1
COc1cc(CO)ccc1OCC(=O)Nc1ccccc1F	/	/	/	/	64
C/C=C/CC(C)C(O)C1C(=O)NC(CC)C(=O)N(C)CC(=O)N(C)C(CC(C)C)C(=O)NC(C(C)C)C(=O)N(C)C(CC(C)C)C(=O)NC(C)C(=O)NC(C)C(=O)N(C)C(CC(C)C)C(=O)N(C)C(CC(C)C)C(=O)N(C)C(C(C)C)C(=O)N1C (stereo not given)	/	.	+	.	.
Cc1ccc(NC(=O)COc2ccc(Cl)cc2Br)c([N+](=O)[O-])c1	/	/	/	/	.
COc1cc(NC(=O)COc2ccccc2OC)cc(OC)c1	/	/	/	/	.
COc1ccc(Cl)cc1NC(=S)NCCn1cc(Cl)cn1	+	.	.	.	.
COc1ccc(C(C)NC(=O)c2cc(-c3ccccn3)nc3ccc(Br)cc23)cc1OC (stereo not given)	/	/	/	/	.
Cc1nc2ccccc2n1CC(O)COc1ccccc1Cl (stereo not given)	/	/	/	/	.
CCNC(=O)CCc1nc(-c2ccc(OC)cc2)no1	.	.	.	.	.
COc1ccc2c(C)nc(Nc3nc(C)cc(=O)[nH]3)nc2c1	/	/	/	/	72.7
CC(=O)Nc1ccccc1NC(=O)COc1ccc(Cl)cc1Cl	/	/	/	/	.
CC1=CCC(C(=O)O)C(C(=O)Nc2ccccc2NC(=O)c2ccc(C(F)(F)F)cc2)C1 (stereo not given)	/	/	/	/	107.7
CN(C)CCCNc1oc(-c2ccccc2F)nc1C#N	+	.	.	.	.
SMILES	c-Myc SMM	p53 mut binder	NFkB SMM	STAT3 SMM	p53 PUMA act
C[C@H](CO)N1C[C@H](C)[C@H](CN(C)C)OCCCC[C@H](C)Oc2ccc(NC(=O)Nc3cccc4ccccc34)cc2C1=O	.	.	.	.	.
CC(C)Oc1ccc2c(=O)c3cc(C(=O)O)ccc3oc2c1	.	.	.	.	71
COc1ccc(NC(=O)CNC(=O)c2ccccc2F)cc1Cl	/	/	/	/	.
Cc1cc(C)nc(Nc2n[nH]c(COc3ccccc3)n2)n1	.	.	.	.	?
O=C(CSc1nc(O)cc(=O)n1-c1ccccc1)N1CCc2ccccc21	.	+	.	.	.
O=C(Nc1ccccc1C(=O)O)c1cccc(S(=O)(=O)NCc2ccccc2)c1	.	.	.	.	.
C[C@H](CO)N1C[C@H](C)[C@@H](CN(C)CC2CCCCC2)OCCCC[C@H](C)Oc2ccc(NC(=O)Nc3cccc4ccccc34)cc2C1=O	.	.	+	.	/
CC1OC(OCC2OC(OCC3(C)C(O)CCC4(C)C3CCC3(C)C4CCC4C5=CC(C)(C)CCC5(C(=O)O)CCC43C)C(O)C(O)C2O)C(O)C(O)C1O (stereo not given)	+	.	+	.	.
O=C(Nc1ccc(S(=O)(=O)Nc2nccs2)cc1)C1c2ccccc2Oc2ccccc21	/	/	/	/	.
CC(C)Oc1ccc2c(=O)cc(-c3ccccc3)oc2c1	.	.	.	.	.
O=C(COc1ccccc1Cl)Nc1cccc(Oc2ccc3c(c2)C(=O)NC3=O)c1	/	/	/	/	.
Cc1cccc(C)c1OCC(=O)Nc1ccccc1C#N	.	.	.	.	.
